# The supplement of paper PMC12632987
# T1: USP38, Q8NB14
# T1 chain: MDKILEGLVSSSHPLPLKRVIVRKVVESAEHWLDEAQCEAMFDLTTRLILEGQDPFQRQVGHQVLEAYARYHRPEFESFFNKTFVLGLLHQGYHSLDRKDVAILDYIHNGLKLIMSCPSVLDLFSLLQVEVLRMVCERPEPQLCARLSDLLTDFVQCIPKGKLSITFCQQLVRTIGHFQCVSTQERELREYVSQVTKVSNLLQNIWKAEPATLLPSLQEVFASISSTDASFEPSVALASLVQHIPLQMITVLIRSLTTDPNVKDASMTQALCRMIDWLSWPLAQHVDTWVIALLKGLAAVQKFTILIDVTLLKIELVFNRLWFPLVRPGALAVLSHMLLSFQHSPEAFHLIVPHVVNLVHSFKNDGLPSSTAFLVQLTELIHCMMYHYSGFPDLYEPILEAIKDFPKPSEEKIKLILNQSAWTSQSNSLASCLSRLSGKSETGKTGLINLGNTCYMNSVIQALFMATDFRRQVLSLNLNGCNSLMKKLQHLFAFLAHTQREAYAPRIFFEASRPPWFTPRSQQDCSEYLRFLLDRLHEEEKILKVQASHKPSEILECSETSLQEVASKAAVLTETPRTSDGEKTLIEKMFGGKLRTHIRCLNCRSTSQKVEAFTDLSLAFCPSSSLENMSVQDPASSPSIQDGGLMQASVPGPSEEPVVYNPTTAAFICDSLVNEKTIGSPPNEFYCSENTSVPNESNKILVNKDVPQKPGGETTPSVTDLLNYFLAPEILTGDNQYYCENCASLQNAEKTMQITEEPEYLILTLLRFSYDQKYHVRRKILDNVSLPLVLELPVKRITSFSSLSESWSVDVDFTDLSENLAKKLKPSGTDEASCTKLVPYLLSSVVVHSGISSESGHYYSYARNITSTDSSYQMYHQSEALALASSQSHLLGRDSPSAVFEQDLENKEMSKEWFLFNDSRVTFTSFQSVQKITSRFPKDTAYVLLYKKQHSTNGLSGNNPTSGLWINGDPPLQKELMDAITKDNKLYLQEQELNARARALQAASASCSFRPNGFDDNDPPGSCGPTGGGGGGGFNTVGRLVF
# Molecular target: T1, USP38, Q8NB14
# Test: median log2 fold change of GCK-ALFA target abundance (FLAG IP / Myc IP barcode read proportion) (log2 ratio); each designed protein is fused to an ALFA-tag nanobody in HEK293 cells to bring the named protein to FLAG-tagged glucokinase (GCK); Myc marks an untargeted standard; higher = target protein stabilised (more abundant)
# Settings: target protein: 3xFLAG-MCP-GCK-ALFA reporter; HEK293 landing pad (RPLP)
# Method in brief: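 HEK293 landing-pad cells received a recombined binder library fused to the ALFA nanobody and were induced with 2 μg mL^−1 doxycycline, then transfected with a plasmid encoding a FLAG-tagged target and a Myc-tagged standard. Lysates were collected after 48 h for anti-FLAG and anti-Myc immunoprecipitation, and the circular RNA barcodes were reverse transcribed, amplified and sequenced. Target abundance for each binder is the median log2 ratio of FLAG to Myc barcode read proportions. Barcodes had to reach a proportion of at least 10^−7 in both replicates, each binder needed at least 3 barcodes per replicate, a pseudocount of 10^−6 was applied, and the two replicates were pooled.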
row,Binder,median log2 fold change
1,usp_38_diff_out_14_2_97 (protein) GKEELEKKFKETKKVLEEAIKKAKELKKEVEKDPSKAEEARKKLFEAWDKAADKVGELQKLLEENPEYKELNKKIIEEVNKLLTELTKAALEALELIAEA,-0.467
2,usp_38_diff_out_14_2_90 (protein) GEEELKKKYEETKKTLEEAIKKAKELKEEVKKDPSKAEEARKRLFEEWDKAADKVGELEKLIRENPEHKELNKKIIEEVNKLITELTKAALEALEAIAEA,-0.724
3,usp_38_diff_out_14_2_78 (protein) MEEKVKKLKEEIEKLLEEAKKLLEEAKKLLKEGDELAEEVLEKLDKAFDKLGELAKLLRELRELDPSQRAFVKEMTKKANELIDELTELRTEALLILAER,0.219
4,usp_38_diff_out_14_2_115 (protein) AVEELKKKTEETLKVLDEAIKKLKELTERVKKDPSTAEEAVKEAFKAWDKAADAVGELNKLILANREHRAENKEATKKVNEKITELTKALTEALTLAAEA,-0.246
5,usp_38_diff_out_14_2_87 (protein) AEEELKKATKETLKKLEEHIKLAKELAERVKKDPSTAEQAREELFASWDEVGDKVGALAKLIEENKEIPELRKKAIEEVNKKLTEATEATLAALELLAEA,-0.418
6,usp_38_diff_out_14_2_118 (protein) GEEELKEKKKATLATLDDAIAKAKALEAAVKADPSIAEQARAELRKAWDAAADAVGELERLIREHPEHRELNKEAIKEVNEKLTELTEALLAALQTIAEA,-0.0211
7,usp_38_diff_out_14_2_113 (protein) AEEELKKAAEKTLKVLDEAIKNLKALKKKVEADPSKAEEATKEAFAAWDKAADAVGELNKLIEANREHRAERKEVTEKVNKKITELTDALTELLTAAAEA,-0.258
8,usp_38_diff_out_14_2_88 (protein) AEEELKKATEETLKKLEEGIKLAKELTKKVKEDPSQAEKAREELFKKHDEIGDAVGRLAKLIEEHKEIPALNKEAVEEVNKKLTEYTEETLKALELLAEA,-0.277
9,usp_38_diff_out_14_2_116 (protein) AVEEIKAATDATLATLAAATAALAELKKRVEADPSLAEEARAEAFAAWDAAADAVGALNRLMEANREHRAERKEATAKINAALTTLTAALTETLEAAAAA,-0.132
10,usp_38_diff_out_14_2_94 (protein) GEEELKKKYEETLKVLEEAIKEAKKIKEEVKKDPSIAEEKRKELFEKWDEAADKVGELQKLLEENPEHKELNKKIIEEVNKKITELTKAALEALEELAKA,0.0575
11,usp_38_diff_out_14_2_92 (protein) GKEKLEEKFKETKEKLKEAIKKAKELKKEVKKDPSKAEEAREELFKAWDEAGDKVGELEKLLRENPEYKELNKKIKEEVNKLITELTEAALEALEEIAKA,-0.436
12,usp_38_diff_out_14_2_120 (protein) AVEEIKKATDDTLAKLDAAIAAAKALTAQVKADPSLKEQARAALNAAWDAAGDAVGALNKLLEANKEEKATNKEATAKTNAAITELTAAVLDALTTIEEA,-0.172
13,usp_38_diff_out_14_2_81 (protein) AEEELKAATEKTLAVLDDAIKAAKELTKEVKKDPSLAEKAREKLLEEWDKAGDAVGELEKLILENKEAKETNKEAREKVNKKLDELTKAFLEALETAAEA,-0.289
14,usp_38_diff_out_14_2_89 (protein) GEEELEKKTKETLEKLEELIELAKKIKEEVEKDPSKAEELRKELFKKWDEVGEKVGELAKLIEEHKELPELNKKAVKEVNEKLSEATKEILEALELLAEA,-0.37
15,usp_38_diff_out_14_2_117 (protein) GEEEIKKATEETLKVLKEAIKKLKELKKRVEEDPSKAAEATEEAFRAWDKAADAVGALNKLLEAHKEHREENKKATKEVNKAITELTEALTELLTAAAEA,-0.0949
16,usp_38_diff_out_14_2_110 (protein) AEEKLKKATKETLATLKEAIKLAKELKKEVKKDPSKKEEARKKLFEAHDKAADAVGKLAKLIEENKELRELNKKATKEVDKAITEYTKAALEALEEIEKA,-0.599

row,Binder,median log2 fold change
1,usp_38_diff_out_14_2_82 (protein) AVEKIKKATEETLKVLEEAIKKFKELKKEVEADPSKAEEARKEILKAWDKAGDAVGALNKLIEENPEAKEENKEATKKVNEALTKLTKEALEALQAAAEA,-0.116
2,usp_38_diff_out_14_2_119 (protein) AKAEIAKATAATLATLAAAIKKAKELTKKVKADPSLKEKARAELDKAWDAAGDAVGALNTLLLANKDLKAENKKATAATNAAITELTKTYTEALEAIEEA,-0.186
3,usp_38_diff_out_14_2_122 (protein) AEAELEAAAAATKATLEDAIKRVKELLEEVKKDPSKAEEALKELRRLWDEAADAVGALARLMEAHRELRALRKRITAEVNALITEFTEAVLELLEEIAEA,-0.56
4,usp_38_diff_out_14_2_93 (protein) GEEELKKLFEETKKVLEEAIKRAEELTKEVKADPSQAEKARKELFKAWDEAGDKVGELQKKIEENKEHKELNKKIIKEVNELITKLTEAALAALEEIAAA,-0.0116
5,usp_38_diff_out_14_2_114 (protein) GEAEIKAATAETLAVLEEAIKKLKELTERVKADPSKAEEARKEAFEAWDKAADAVGALRKLMEAHREHRAEIKEATAKVNEAITKLTEALTETLELAAEA,-0.239
6,usp_38_diff_out_14_2_111 (protein) AKEELEKATKETLEVLKEATKLAKELKEEVKKDPSKAEEARKKLFEAHDKAGDAVGELNKLILENKELRELNKKATEEVNKAITEYTKATLEALETIAEA,-0.197
7,usp_38_diff_out_14_2_79 (protein) MEEKAKEVLKKLEEKTKEVKKVTEELEKALSGSKEEIEKAVEKAFKVLDEAGKVSAEAEEVRRENPKFRAEFKKAFKELDKELSKLSKAILEALEKIAEL,-0.624
8,usp_38_diff_out_14_2_109 (protein) KEEELKKKKEETLKKLDEAIKKAKELKEEVKKDPSKKEEAFKELFEKHDEAADAVGELNKLILENKELRELNKEVTEEVNKKITEYTEAVLEALEEIAEA,-0.1
9,usp_38_diff_out_14_2_85 (protein) AEEKIKKATEKTLKKLEEAIKLAKELKEEVKKDPSKAEKAREELFKKWDEVGDAVGELAKLLEENKEIPALNKEANEKVNEKLTELTKATLEALEELAEA,-0.606
10,usp_38_diff_out_14_2_95 (protein) GEEELKKAAKETKEVLKKAIEEAKELEKKVKEDPSQAEQARKELFKKWDEAGDAVGKLEKLLRENPEHKELNKKIIEEVNKLINELTKAALKALETLAEA,-0.416
11,usp_38_diff_out_14_2_84 (protein) MEEEIKKKTKETLKKIEEAIKRAKELKERVKKDPSLKEKAREELFKEWDEAADKVGELEKLLRENKENPELNKKAREEVNKKLTELTEVALETLELIAEV,-0.366
12,usp_38_diff_out_14_2_121 (protein) AKEELEKATKKALETLDKALEEAKRLKEEVKKDPSKAEEAFKRLREAWDKAADAVGELNKLMLEHKEEKETIKEATEKVNKKITELTKATLEALEEAAKA,-0.64
13,usp_38_diff_out_14_2_83 (protein) MEEEIKEKTKETLEEIEKAIKELKELEKEVKKDPSKKEEAYKKAFEKWDKAADKVGELEKLLRENKENPELNKKAKEEINEKLTKLTEEALKLLETIAEV,-0.316
14,usp_38_diff_out_14_2_86 (protein) AEEELKKKTEETKKKLKEGIELAKKIKEEVKKDPSKAEELRKKLFEKHDEIGDKVGELAKLIEEHKEIPALRKEAVKEVNELLTEYTKALLEALEELAKA,-0.431
15,usp_38_diff_out_14_2_80 (protein) AEEKLKKATEETLKVLKEAIKKAKELKKEVEADPSLAEKAREELLKAWDKAGDAVGALNKLIEENKEAKETRKKATEEVNKAIDELTKEVLEALQTAAEA,-0.879
16,usp_38_diff_out_14_2_112 (protein) AKEELEKKKEETLKTLEEAIKKAKELKKEVEKDPSKKEEAFKELRKKHDEAADKVGELNKLILENKELRELNKKVTEEVNEKIKEYTEAVLEALEKIAEA,0.0138
